# From PubChem BioAssay (NCATS)
# Where “and” joins values, the source holds several entries; their conditions need not be identical. Equal entries are not always repeated. Records with an inconclusive call do not appear. Where a call stands in place of a potency, no number is given. Calls of active or inactive are those of the source. The call rests on the fitted dose curve; in most records, active means well fitted curve in the direction sought with a large enough effect; inconclusive means small, poorly fitted or top-dose-only effect, or another doubt; inactive means no such curve, though single readings can be large; an effect the other way counts as inactive or inconclusive.
# Tests used:
# [1] = qHTS of pediatric cancer cell lines to identify multiple opportunities for drug repurposing: Primary screen for A673 cells (AID 1347092); further: nearly all actives have a fitted effect of over 45% in size; further: potency means the concentration at half of the fitted maximal effect
# In short: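 Titration-based qHTS on A673 cells: MIPE compounds spanned 11 points (0.78 nM to 46 µM final), NPC compounds 8 points (0.59 nM to 46 µM final). Viability after 48 h was measured by ATP luminescence.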
# [2] = qHTS of pediatric cancer cell lines to identify multiple opportunities for drug repurposing: Primary screen for BT-37 cells (AID 1347094); further: potency means the concentration at half of the fitted maximal effect
# In short: (§1)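 Plated cells (500-1,000 per well, growth media) were allowed to settle for 5 hours, treated with compound dilutions for 48 hours, then lysed with CellTiter-Glo for 15 min at room temperature before luminescence reading.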
# [3] = qHTS of pediatric cancer cell lines to identify multiple opportunities for drug repurposing: Primary screen for NB-EBc1 cells (AID 1347095); further: potency means the concentration at half of the fitted maximal effect
# In short: as §1
# [4] = qHTS of pediatric cancer cell lines to identify multiple opportunities for drug repurposing: Primary screen for U-2 OS cells (AID 1347096); further: nearly all actives have a fitted effect of over 50% in size
# In short: (§2)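 Cells (500-1,000/well) rested 5 h, then received compounds for 48 h; metabolically active cells were measured by CellTiter-Glo luminescence. Final concentrations spanned up to 46 µM (MIPE, 11-point) or 0.59 nM-46 µM (NPC, 8-point) in primary screens, 11-point in follow-ups.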
# [5] = qHTS of pediatric cancer cell lines to identify multiple opportunities for drug repurposing: Primary screen for Saos-2 cells (AID 1347097); further: nearly all actives have a fitted effect of over 40% in size; further: potency means the concentration at half of the fitted maximal effect
# In short: as §1
# [6] = qHTS of pediatric cancer cell lines to identify multiple opportunities for drug repurposing: Primary screen for SK-N-SH cells (AID 1347098); further: nearly all actives have a fitted effect of over 65% in size; further: potency means the concentration at half of the fitted maximal effect
# In short: as §2
# [7] = qHTS of pediatric cancer cell lines to identify multiple opportunities for drug repurposing: Primary screen for NB1643 cells (AID 1347099); further: nearly all actives have a fitted effect of over 50% in size; further: potency means the concentration at half of the fitted maximal effect
# In short: as §1
# [8] = qHTS of pediatric cancer cell lines to identify multiple opportunities for drug repurposing: Primary screen for LAN-5 cells (AID 1347100); further: potency means the concentration at half of the fitted maximal effect
# In short: as §2
# [9] = qHTS of pediatric cancer cell lines to identify multiple opportunities for drug repurposing: Primary screen for BT-12 cells (AID 1347101); further: nearly all actives have a fitted effect of over 25% in size; further: potency means the concentration at half of the fitted maximal effect
# In short: as §2
# [10] = qHTS of pediatric cancer cell lines to identify multiple opportunities for drug repurposing: Primary screen for Rh18 cells (AID 1347102); further: nearly all actives have a fitted effect of over 65% in size; further: potency means the concentration at half of the fitted maximal effect
# In short: as §2
# [11] = qHTS of pediatric cancer cell lines to identify multiple opportunities for drug repurposing: Primary screen for OHS-50 cells (AID 1347103); further: nearly all actives have a fitted effect of over 40% in size; further: potency means the concentration at half of the fitted maximal effect
# In short: as §2
# [12] = qHTS of pediatric cancer cell lines to identify multiple opportunities for drug repurposing: Primary screen for RD cells (AID 1347104); further: nearly all actives have a fitted effect of over 55% in size; further: potency means the concentration at half of the fitted maximal effect
# In short: as §1
# [13] = qHTS of pediatric cancer cell lines to identify multiple opportunities for drug repurposing: Primary screen for MG 63 (6-TG R) cells (AID 1347105); further: nearly all actives have a fitted effect of over 50% in size; further: potency means the concentration at half of the fitted maximal effect
# In short: as §1
# [14] = qHTS of pediatric cancer cell lines to identify multiple opportunities for drug repurposing: Primary screen for control Hh wild type fibroblast cells (AID 1347106);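 further: series mostly up to about 46 µM; a drop in luminescence marks cytotoxicity and a rise apparent proliferation; nearly all actives have a fitted effect of over 55% in size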
# In short: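 Viability after 48 h compound treatment at 37C, 500-1,000 cells/well, read as ATP luminescence with CellTiter-Glo. Primary screens used 11-point (MIPE, 0.78 nM-46 µM) or 8-point (NPC, 0.59 nM-46 µM) final concentrations; follow-up screens used 11-point dilutions.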
# [15] = qHTS of pediatric cancer cell lines to identify multiple opportunities for drug repurposing: Primary screen for Rh41 cells (AID 1347108); further: nearly all actives have a fitted effect of over 70% in size; further: potency means the concentration at half of the fitted maximal effect
# In short: as §1
# [16] = qHTS of pediatric cancer cell lines to identify multiple opportunities for drug repurposing: Confirmatory screen for NB1643 cells (AID 1347109); further: nearly all actives have a fitted effect of over 45% in size
# In short: as §2
# [17] = qHTS of pediatric cancer cell lines to identify multiple opportunities for drug repurposing: Confirmatory screen for SK-N-MC cells (AID 1347111);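 further: cells exposed to compound for 48 h before the readout; nearly all actives have a fitted effect of over 70% in size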; further: potency means the concentration at half of the fitted maximal effect
# In short: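 Seed 500-1,000 cells/well; rest 5 h at 37 degrees C. Pin-transfer compounds, 11-point titration. Incubate 48 h. Add CellTiter-Glo, 15 min RT, read luminescence.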
# [18] = qHTS of pediatric cancer cell lines to identify multiple opportunities for drug repurposing: Primary screen for SK-N-MC cells (AID 1347093); further: potency means the concentration at half of the fitted maximal effect
# In short: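 Metabolically active cells were quantified by ATP-dependent luminescence (CellTiter-Glo, 15 min at room temperature) following 48 h treatment. Cells had been plated at 500-1,000 per well and settled for 5 h beforehand.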
# [19] = qHTS of pediatric cancer cell lines to identify multiple opportunities for drug repurposing: Confirmatory screen for A673 cells (AID 1347110);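 further: cells exposed to compound for 48 h before the viability read; nearly all actives have a fitted effect of over 65% in size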; further: potency means the concentration at half of the fitted maximal effect
# In short: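 Forty-eight-hour viability assay. Follow-up compounds ran at 11-point dilutions; positive control bortezomib at 2.3 uM final, neutral control DMSO.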
# [20] = qHTS of pediatric cancer cell lines to identify multiple opportunities for drug repurposing: Primary screen for Rh30 cells (AID 1347107); further: series mostly up to about 46 µM; nearly all actives have a fitted effect of over 75% in size
# In short: as §2
Compound,Potency [1],Potency [2],Potency [3],Potency [4],Potency [5],Potency [6],Potency [7],Potency [8],Potency [9],Potency [10],Potency [11],Potency [12],Potency [13],Potency [14],Potency [15],Potency [16],Potency [17],Potency [18],Potency [19],Potency [20]
Nc1nc2c(ncn2COCCO)c(=O)[nH]1,inactive,inactive,inactive,inactive,inactive,inactive,inactive,inactive,inactive,inactive,inactive,inactive,inactive,inactive,inactive,inactive,inactive,–,–,–
CCOc1cc(C=C2C(=O)N(c3ccccc3)N=C2C)cc(Cl)c1OCC(=O)OC,–,inactive,20.9 µM (active),inactive,inactive,–,–,–,inactive,–,–,inactive,–,inactive,–,–,–,11.8 µM (active),–,–
COCC(=O)NCC=Cc1ccc2ncnc(Nc3ccc(Oc4ccc(C)nc4)c(C)c3)c2c1,4.69 µM (active),–,–,inactive,16.6 µM (active),–,20.9 µM (active),18.7 µM (active),19.3 µM (active),–,19.3 µM (active),–,inactive,inactive,–,–,–,–,23.3 µM (active),–
CCCC(CCC)C(=O)O,inactive,inactive,inactive,inactive,inactive,inactive,inactive,–,inactive,inactive,inactive,inactive,inactive,inactive,inactive,–,–,–,–,inactive
Cc1oncc1C(=O)Nc1ccc(C(F)(F)F)cc1,–,inactive,–,inactive,inactive,–,inactive,inactive,–,inactive,–,inactive,inactive,inactive,inactive,inactive,7.37 µM (active),6.68 µM (active),–,–
O=C(Nc1cccnc1)N1CCC(Cc2cccc(Oc3ccc(C(F)(F)F)cn3)c2)CC1,11.8 µM (active),–,–,inactive,–,inactive,inactive,–,10.9 µM (active),inactive,10.9 µM (active),–,inactive,inactive,inactive,–,–,–,–,–
CCN(CC)CCCC(C)Nc1nc(C)cc(Nc2ccc3nc(C)cc(N)c3c2)n1 (centres undefined),–,inactive,inactive,inactive,–,inactive,inactive,inactive,inactive,inactive,–,inactive,inactive,inactive,inactive,–,–,inactive,–,–
CCOC(=O)N1CCC(=C2c3ccc(Cl)cc3CCc3cccnc32)CC1,23.5 µM (active) and 26.6 µM (active),–,20.9 µM (active),inactive,–,30.7 µM (active),–,–,–,–,24.3 µM (active) and 21.9 µM (active),29.9 µM (active),13.3 µM (active),inactive,23.5 µM (active) and 23.7 µM (active),–,–,–,–,–
Cn1cnc2c(F)c(Nc3ccc(Br)cc3Cl)c(C(=O)NOCCO)cc21,2.35 µM (active),–,–,–,–,–,9.35 µM (active),–,–,–,inactive,–,–,inactive,14.8 µM (active),–,inactive,2.64 µM (active),inactive,–
COc1cc(F)c(F)c(Nc2ccc(I)cc2F)c1NS(=O)(=O)C1(C[C@H](O)CO)CC1,–,inactive,inactive,–,–,–,inactive,inactive,–,inactive,–,–,inactive,inactive,–,–,–,16.6 µM (active),–,–
CC(C)C[C@H](NC(=O)[C@@H](O)[C@H](N)Cc1ccccc1)C(=O)O,–,27.3 µM (active),–,inactive,18.7 µM (active),24.1 µM (active),–,–,30.6 µM (active),–,19.3 µM (active),37.2 µM (active),–,inactive,23.5 µM (active),–,–,29.6 µM (active),–,–
O=C1CCCC2=C1C(c1[nH]ncc1Cl)N=C(Nc1nc3ccccc3o1)N2 (centres undefined),inactive,inactive,inactive,inactive,–,–,–,inactive,–,inactive,–,–,inactive,inactive,–,–,–,–,–,inactive
Cc1ccc(N(CC2=NCCN2)c2cccc(O)c2)cc1,18.7 µM (active) and 16.8 µM (active),inactive,inactive,inactive,–,–,inactive,inactive,–,inactive,27.3 µM (active) and 30.9 µM (active),inactive,inactive,inactive,inactive,–,–,–,–,–
C1COC(NC(C2CC2)C2CC2)=N1,inactive,inactive,inactive,inactive,inactive,inactive,inactive,–,inactive,inactive,inactive,inactive,inactive,inactive,inactive,–,–,–,–,inactive
Cc1ccccc1C(C(=O)NC1CCCC1)N(C(=O)Cn1cnc2ccccc21)c1cccc(F)c1 (centres undefined),inactive,–,inactive,inactive,–,inactive,–,inactive,–,–,–,–,inactive,inactive,–,–,–,–,–,inactive
O=C1CCc2cc(OCCCCc3nnnn3C3CCCCC3)ccc2N1,inactive,inactive,inactive,inactive,inactive,inactive,–,inactive,inactive,inactive,inactive,inactive,inactive,inactive,inactive,–,–,–,–,inactive

Compound,Potency [1],Potency [2],Potency [3],Potency [4],Potency [5],Potency [6],Potency [7],Potency [8],Potency [9],Potency [10],Potency [11],Potency [12],Potency [13],Potency [14],Potency [15],Potency [16],Potency [17],Potency [18],Potency [19],Potency [20]
Cc1cc([C@@H](C)Nc2ccccc2C(=O)O)c2nc(N3CCOCC3)cc(=O)n2c1,–,55.9 µM (active),24.1 µM (active),inactive,9.59 µM (active),9.87 µM (active),6.05 µM (active),–,–,12.1 µM (active),2.22 µM (active),12.1 µM (active),1.71 µM (active),inactive,8.55 µM (active),–,–,0.191 µM (active),–,–
COc1ccc(CC2=NN3C([C@@H](CCc4ccccc4)[C@@H](C)O)=NC(C)C3C(=O)N2)cc1OC (some centres undefined),inactive,inactive,inactive,inactive,inactive,–,–,inactive,inactive,inactive,inactive,inactive,inactive,inactive,–,–,–,–,–,–
c1ccc(-c2nn3c(c2-c2ccnc4cc(OCCN5CCOCC5)ccc24)CCC3)nc1,–,–,–,inactive,–,inactive,–,–,inactive,inactive,–,inactive,inactive,inactive,inactive,–,–,inactive,–,inactive
NC[C@H](O)c1ccc(O)c(O)c1,–,inactive,inactive,inactive,inactive,inactive,inactive,inactive,inactive,inactive,inactive,inactive,inactive,inactive,inactive,–,–,–,–,–
COc1ccc(CCN2CCN(CCCc3ccccc3)CC2)cc1OC,–,–,–,inactive,–,inactive,–,–,–,inactive,–,–,inactive,inactive,inactive,–,–,18.7 µM (active),–,–
COc1ccc2nc(S(=O)Cc3ncc(C)c(OC)c3C)[nH]c2c1 (centres undefined),–,inactive,inactive,inactive,inactive,inactive,–,inactive,–,inactive,–,inactive,inactive,inactive,inactive,–,–,–,–,inactive
COc1cccc2cc(-c3nc(C4CCC(C(=O)O)CC4)n4ncnc(N)c34)[nH]c12 (centres undefined),–,–,1.66 µM (active),–,–,–,inactive,–,0.344 µM (active),–,0.109 µM (active),–,–,–,–,inactive,inactive,0.0235 µM (active),–,–
CC[C@H](Nc1ncnc2nc[nH]c12)c1nc2cccc(F)c2c(=O)n1-c1ccccc1,–,–,14.8 µM (active),–,9.35 µM (active),7.64 µM (active),16.6 µM (active),–,–,–,6.85 µM (active),–,2.35 µM (active),inactive,14.8 µM (active),–,–,0.935 µM (active),–,–
O=C(Nc1ccc(F)c(C(F)(F)F)c1)Nc1nnc(-c2ccncc2)s1,–,inactive,–,inactive,inactive,–,–,–,–,inactive,inactive,–,–,inactive,inactive,–,–,20.9 µM (active),–,–
Cc1n[nH]c(C)c1Cc1sc2c(c1C(=O)N1C[C@H](O)CO1)c(=O)n(C)c(=O)n2CC(C)C,–,inactive,inactive,inactive,–,inactive,1.05 µM (active),–,inactive,inactive,inactive,inactive,inactive,inactive,–,–,–,–,–,–
CCCCCCCc1ccc(CCc2cccc(O)c2C(=O)O)cc1,–,–,–,inactive,inactive,–,inactive,inactive,–,inactive,–,–,–,inactive,–,–,–,9.35 µM (active),–,–
NC(N)=NC(=O)c1nc(Cl)c(N)nc1N,–,inactive,inactive,inactive,inactive,–,–,inactive,inactive,inactive,inactive,inactive,inactive,inactive,inactive,inactive,–,–,1.17 µM (active),inactive
CCOc1cc(C(=O)Nc2ccc(Cl)c(-c3nc4ccccc4[nH]3)c2)cc(OCC)c1OCC,–,–,inactive,–,–,5.41 µM (active),11.8 µM (active),–,inactive,inactive,inactive,2.96 µM (active),inactive,–,–,–,–,–,–,–
Cc1ccnc(NS(=O)(=O)c2ccc(NC(=O)Nc3ccc(S(=O)(=O)Nc4nccc(C)n4)cc3)cc2)n1,–,10.9 µM (active),14.8 µM (active),inactive,–,–,inactive,–,24.3 µM (active),inactive,inactive,inactive,inactive,inactive,inactive,–,–,–,–,inactive
Nc1ncnc2nc(-c3ccc(N4CCOCC4)nc3)cc(-c3cccc(Br)c3)c12,–,–,inactive,–,inactive,–,–,–,–,–,–,–,inactive,inactive,–,–,–,–,–,–
